Only a selection was taken, and hits are over-represented in it overall.
GAA glycogen mod: qHTS Assay for Inhibitors and Activators of Human alpha-Glucosidase Cleavage of Glycogen; Potency, µM (series often up to 76.4 µM), actives largely listed as inhibitors; recombinant GAA, glycogen substrate, Amplex Red glucose oxidase fluorescence; 0.38% of 300,000 active; Lysosomal alpha-glucosidase (Homo sapiens), P10253; AID 2100, 2009;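 further: the screen sought inhibitors and activators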
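qHTS, 1536-well; enzyme 4 nM final; cpd up to 77 uM; substrate bovine liver glycogen 30 ug; 50 mM citrate/phosphate pH 5.0, 0.01% Tween-20; 37 C, 40 min; Amplex Red detection 45 min RT; Hill fit → AC50.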
GLA inh pH 4.5: qHTS Assay for Inhibitors of Human alpha-Galactosidase at pH 4.5. 230,000 tested, under 10 active. purified enzyme, 4-MU-alpha-Gal fluorescence, pH 4.5. Alpha-galactosidase A (Homo sapiens), P06280. activity change, negative = inhibition, % at 105 µM. AID 1467, 2008
GAA inhib: qHTS Assay for Inhibitors of Human alpha-Glucosidase as a Potential Chaperone Treatment of Pompe Disease | Potency, µM (series often up to 76.9 µM), actives largely listed as inhibitors | AID 1466, 2008 | purified human GAA, 4-MU-alpha-glucoside fluorescence | 0.005% of 200,000 active | Lysosomal alpha-glucosidase (Homo sapiens), P10253
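Read-out is 4-methylumbelliferone fluorescence (Ex 365/Em 440 nm) after NaOH/glycine stop at pH 10. Enzyme 4 nM, substrate 400 uM, pH 5.0 citrate buffer, 20 min room temperature; AC50 from Hill-equation concentration-response.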
aGal spleen mod: qHTS Assay for Inhibitors and Activators of Human alpha-Galactosidase From Spleen Homogenate; 0.008% of 240,000 active; Alpha-galactosidase A (Homo sapiens), P06280; human spleen homogenate, 4MU-alpha-Gal fluorescence, 40 min; Potency, µM (series often up to 80 µM), hits mostly inhibitors
Target sequence (P06280 32-429 limits assumed): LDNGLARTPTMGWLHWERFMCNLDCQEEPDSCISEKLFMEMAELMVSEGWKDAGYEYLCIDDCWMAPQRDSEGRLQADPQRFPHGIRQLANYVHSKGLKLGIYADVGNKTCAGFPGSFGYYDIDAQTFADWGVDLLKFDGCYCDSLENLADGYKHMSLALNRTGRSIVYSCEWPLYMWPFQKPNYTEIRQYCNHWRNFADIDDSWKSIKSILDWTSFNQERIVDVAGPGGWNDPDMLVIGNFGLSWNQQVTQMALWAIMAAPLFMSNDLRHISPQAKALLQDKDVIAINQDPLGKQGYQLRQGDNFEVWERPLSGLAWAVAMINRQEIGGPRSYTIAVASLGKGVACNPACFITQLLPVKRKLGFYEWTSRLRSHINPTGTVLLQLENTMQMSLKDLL
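Human spleen homogenate (1 ug) was the enzyme source, with 4-methylumbelliferyl-alpha-D-galactopyranoside (1 mM final) in pH 5.0 citrate buffer with 0.01% Tween-20. Compounds were titrated; after 40 min at 37C, NaOH/glycine stop, 4-MU fluorescence read; AC50 from Hill fits.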
aGlu spleen mod: qHTS Assay for Inhibitors and Activators of Human alpha-Glucosidase From Spleen Homogenate. human spleen homogenate, 4-MU-alpha-glucoside fluorescence. Potency, µM (series often up to 79.9 µM), actives largely listed as inhibitors. 0.006% of 240,000 active
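AC50 values come from Hill-equation fits of concentration-response data, normalized to no-enzyme and full-activity controls. Enzyme source: 1 ug human spleen homogenate; 1 mM fluorogenic 4-MU glucoside, pH 5.0 citrate buffer, 37 C, 40 min.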
Hits are given with their value; 0 = inactive; ? = inconclusive; - = no result shown; [ ] = another dose, or the depositor's remark. The call rests on the fitted dose curve; in most records, active means well fitted curve in the direction sought with a large enough effect; inconclusive means small, poorly fitted or top-dose-only effect, or another doubt; inactive means no such curve, though single readings can be large; an effect the other way counts as inactive or inconclusive.

SMILES	GAA glycogen mod	GLA inh pH 4.5	GAA inhib	aGal spleen mod	aGlu spleen mod
Cc1ccc(N/C=C/C(=O)c2ccco2)c(O)c1	8.9µM	0	-	0	0
CCNC(=S)N/N=C(\C)c1ccc2ccccc2c1OC(F)F	50µM	0	0	0	0
CS(=O)(=O)NNC(=O)c1cc2cc3ccccc3nc2s1	16µM	0	0	0	0
CCc1cc(-c2n[nH]c(C)c2-c2nc3ccccc3n2C)c(O)cc1O	?	0	?	0	0
FC(F)(F)c1cccc(NC(=S)NNC(=S)Nc2cccc(C(F)(F)F)c2)c1	8.91µM	0	0	0	0
O=C(NCc1cccnc1)NC1(C(F)(F)F)Oc2ccccc2O1	25µM	0	0	?	0
CCN1CCCc2cc(CN(CCN3CCOCC3)C(=S)Nc3cccc(C)c3)ccc21	?	0	0	0	0
O=C(Nc1cc(S(=O)(=O)N2CCOCC2)ccc1N1CCOCC1)c1cc(=O)[nH]c2ccccc12	28µM	0	?	0	0
Cc1ccccc1/C=N/Nc1nc2ccccc2[nH]1	?	0	0	0	0
Cc1cc(O)c(/C=N/Nc2ccccc2Cl)c(=O)o1	25µM	0	0	0	0
COC(=O)C1=C(C)N(Cc2ccc(C)cc2)C(=O)/C1=C\c1ccc(O)c(OC)c1	28µM	0	0	0	0
COc1ccccc1Nc1nc(N)nc(CN2CCN(Cc3ccccc3)CC2)n1	0	0	0	0	0
Cc1ccnc(Nc2nc(-c3ccc(O)c(O)c3)cs2)c1	6.3µM	-	-	-	-
CCC(=O)NCCCC[C@H](NC(=O)OCc1ccccc1)C(=O)Nc1ccc2c(C)cc(=O)oc2c1	-	-	-	0	0
COc1ccc(C2NC3=C(CCC3)C3(C#N)C4(N=C(N)C23C#N)OCCO4)cc1 (centres undefined)	22µM	0	0	0	0
COc1cc(/C=N/Nc2ccc(Cl)c(C(=O)O)c2)ccc1OC(=O)c1ccccc1F	5.6µM	-	-	-	-
CCc1ccc(NC(=O)N(CCN2CCOCC2)Cc2ccc3c(c2)CCCN3CC)cc1	11µM	0	0	0	0
COc1ccc(O)c(/C=N/n2c(-c3ccco3)csc2=Nc2cccnc2)c1	0	0	0	0	0
O=C(NN=C(Cc1ccccc1)Cc1ccccc1)c1ccccc1O	8.8µM	0	?	0	0
Cc1ccc(/C=C2/CNC/C(=C\c3ccc(C)cc3)C2=O)cc1	-	-	-	0	0
NC(=O)C(=CNc1nc(-c2ccc(Cl)c(Cl)c2)cs1)C(N)=O	7.1µM	0	-	0	0
O=C(COc1ccccc1C(=O)N/N=C\c1ccc(O)c(O)c1)N/N=C/c1ccc(O)c(O)c1	3.1µM	0	0	0	0
COc1cc(/C=C(\C#N)C(=O)N2CCCCC2)ccc1O	0	-	-	-	-
O=C1NC(=O)c2c1c(-c1ccccc1)cc1[nH]c3ccc(O)cc3c21	-	-	-	0	0
Oc1ccc(/C=N/NC(=S)N/N=C/c2ccc(O)cc2)cc1	3.5µM	0	0	0	0
SMILES	GAA glycogen mod	GLA inh pH 4.5	GAA inhib	aGal spleen mod	aGlu spleen mod
CC1CCc2c(nc3ncnn3c2NCCc2ccccc2F)C1 (centres undefined)	4µM	0	0	0	0
Oc1ccc(-c2nc3ncccn3c2Nc2ccc3c(c2)OCCO3)cc1	25µM	0	0	0	0
Cc1ccc(S(=O)(=O)Nc2ccc(NS(=O)(=O)c3ccc(C)cc3)c3ncccc23)cc1	-	-	-	0	0
Nc1cc(N2CCCCC2)nc(N)[n+]1OS(=O)(=O)[O-]	-	-	-	0	0
COc1ccc(-c2nc(C#N)c(NCC3CCCO3)o2)cc1 (centres undefined)	28µM	0	0	0	0
O=C(/C=C/c1ccc(O)c(O)c1)OC(Cc1ccc(O)c(O)c1)C(=O)O (centres undefined)	2µM	0	-	0	0
O=c1oc2ccc(Cl)cc2nc1/C=C(\O)c1ccco1	7.08µM	0	-	0	0
Cc1ccc(-c2ccc(NC(=O)C3C4C=CC(C4)C3C(=O)O)cc2)o1 (centres undefined)	40µM	0	0	0	0
Oc1ccc(Nc2nc(-c3cccnc3)cs2)cc1	18µM	-	-	-	-
CN(C)/N=C/c1c(O)ccc2ccccc12	14µM	0	0	0	0
CCOC(=O)N1CCN(c2ccccc2O)CC1	11µM	0	0	0	0
Cc1cc(S(=O)(=O)Nc2cc(C)c(O)c(C)c2)c(C)s1	22µM	0	0	0	0
Cc1ccc2nsnc2c1S(=O)(=O)Nc1cccc2cccnc12	-	-	-	0	0
O=C1OCC(CO)(CO)N=C1NNc1ccccc1Cl	28µM	0	0	0	0
CC1=C(C(=O)Nc2cccnc2)C(c2ccc(Cl)cc2)n2nc(SCc3ccccc3)nc2N1 (centres undefined)	25.1µM	-	-	-	-
COc1cc(N(C)C)cc(CN(C)CCc2ccc([N+](=O)[O-])cc2)c1O	-	-	-	0	0
Cc1sc2nc(N)sc2c1C	17.6µM	0	0	0	0
COc1ccccc1C1(O)CCN(CCCn2c3ccccc3c3ccccc32)CC1	-	-	-	0	0
N#CC(Cc1ccc(O)c(O)c1)C(=O)N1CCc2ccccc21 (centres undefined)	-	0	-	0	0
c1ccc2c(c1)SCc1c-2[nH]c2ccccc12	-	-	-	0	0
CCOc1ccc(C=C2SC(=O)N(CCN)C2=O)cc1	-	-	-	0	0
O=C(Nc1cc(S(=O)(=O)N2CCOCC2)ccc1N1CCCCC1)c1cc(-c2ccccn2)nc2ccccc12	0	0	0	0	0
Cc1ccc(N/C=C2/Sc3ccccc3NC2=O)cc1	?	0	0	0	0
O=c1c2ccccc2nc(COc2ccccc2)n1/N=C/c1ccc(O)c(O)c1	16µM	0	-	0	0
Cc1ccn2c(NC3CCCC3)c(-c3ccncc3)nc2c1	28µM	0[21.1 µM]	0	0	0
CNc1ccc(O)cc1	-	-	-	0	0
CCC1=C[C@@H]2CN(C1)Cc1c([nH]c3ccccc13)[C@@](C(=O)OC)(c1cc3c(cc1OC)N(C)[C@H]1[C@@](O)(C(=O)OC)[C@H](OC(C)=O)[C@]4(CC)C=CCN5CC[C@]31[C@@H]54)C2	-	-	-	0	0
COC(=O)C1=C(C)NC(C)=C(C(=O)NCCCN2CCC(c3ccccc3)(c3ccccc3)CC2)C1c1ccc([N+](=O)[O-])cc1 (centres undefined)	-	-	-	0	0
CSCC[C@H](NC(=O)[C@H](CC(C)C)N(C)C(=O)[C@@H]1CCCN1C(=O)[C@H](Cc1ccccc1)NC(=O)[C@H](Cc1ccccc1)NC(=O)CCC(C)N)C(=O)O (some centres undefined)	-	-	-	0	0

Bioassay records deposited in PubChem BioAssay by National Center for Advancing Translational Sciences (NCATS).
